The values that follow come from PubChem BioAssay (EPA / NIEHS).

Test [1] can be described thus: APR_HepG2_NuclearSize_72hr: Apredica 72-hour HepG2 Assay for Nuclear Size (AID 2282925). The following applies: high-content imaging, actives raise or lower the signal. Summed up: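 HepG2 cells were exposed to compounds at ten concentrations from 0.39 to 200 uM (duplicate, 0.5% DMSO final) for 72 hr. After fixation in 3.7% formaldehyde, nuclei were stained with Hoechst 33342 (2 ug/mL) and imaged at 20x.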

Test [2] is described as follows: ATG_CRE_CIS: Attagene CIS-FACTORIAL HepG2 Assay for human cAMP Responsive Element (CRE) binding protein 3 (AID 2282926). The settings on record: HepG2 CRE cis-reporter, Attagene multiplexed mRNA; actives raise or lower the signal. Summed up: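 Transfected HepG2 were treated for 24 hours, then RNA was extracted and reporter cDNA amplified with sequence-specific primers. Labelled fragments were separated by capillary electrophoresis, and the CRE signal was fitted bidirectionally with DMSO as baseline.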

Test [3] addresses CCAAT/enhancer-binding protein beta (Homo sapiens) (UniProt P17676). As to the kind of experiment: ATG_C_EBP_CIS: Attagene CIS-FACTORIAL HepG2 Assay for human CCAAT/Enhancer Binding Protein (C/EBP) beta (AID 2282927). The settings on record: HepG2 Attagene cis-factorial transcription factor reporter; actives raise or lower the signal. The method, boiled down: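 Following a 24 h incubation with test chemical, transfected HepG2 cells yielded RNA whose reporter transcripts were quantified by RT-PCR and fluorescent capillary electrophoresis, with DMSO serving as baseline for bidirectional fitting.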

Test [4] is described as follows: ATG_CMV_CIS: Attagene CIS-FACTORIAL HepG2 Assay for human CMV (Internal Marker) (AID 2282928).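 Note: endpoint acts as a background internal control marker rather than a target.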 The settings on record: HepG2 CMV promoter reporter, transcription factor profiling; actives raise or lower the signal. Summed up:
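Cell system: HepG2, transiently transfected multiple reporter units under cis promoters. Exposure: 24 h. Detection: RT-PCR, FAM labeling, HpaI digestion, capillary electrophoresis. Analysis: bidirectional, DMSO baseline.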

Test [5] can be described thus: ATG_DR4_LXR_CIS: Attagene CIS-FACTORIAL HepG2 Assay for human Liver X Receptor (LXR), DR4 submotif (AID 2282929). The following applies: HepG2 Attagene DR4 cis-reporter, mRNA transcription; actives raise or lower the signal. The method, boiled down: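 HepG2, transient MRTU transfection, cis-element (DR4) promoter; 24 h compound exposure; total RNA → oligo(dT) RT → PCR → 6-FAM primer extension → HpaI cut → CE. Gain/loss vs DMSO, bidirectional fit.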

The target of test [6] is Aryl hydrocarbon receptor (Homo sapiens) (UniProt P35869). As to the kind of experiment: ATG_Ahr_CIS: Attagene CIS-FACTORIAL HepG2 Assay for human Aryl Hydrocarbon Receptor (Ahr) (AID 2282930). The settings on record: HepG2 AhR cis-factorial reporter transcription; actives raise or lower the signal. The method, boiled down:
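Values derive from bidirectional fitting against DMSO negative control. Underlying signal: cis-element reporter mRNA in transiently transfected HepG2, harvested 24 h post-dose and measured by RT-PCR plus capillary electrophoresis.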

Test [7] can be described thus: ATG_AP_1_CIS: Attagene CIS-FACTORIAL HepG2 Assay for human Activator Protein 1 (AP-1) (AID 2282931). The settings on record: HepG2 Attagene cis-factorial AP-1 reporter mRNA; actives raise or lower the signal. Summed up:
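Transient MRTU transfection of HepG2 → 24 h chemical treatment → RNA isolation, RT-PCR, 6-FAM labelling, HpaI digest → capillary electrophoresis. Fit: bidirectional, DMSO negative control.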

A short description of test [8]: ATG_AP_2_CIS: Attagene CIS-FACTORIAL HepG2 Assay for human Activator Protein 2 (AP-2) (AID 2282932). The following applies: HepG2 AP-2 cis-reporter, Attagene transcription factor profiling; actives raise or lower the signal. The method, boiled down:
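HepG2 cells were transiently transfected with multiple cis-promoter reporter transcription units and dosed for 24 h. Reporter mRNA was measured by RT-PCR with capillary electrophoresis fluorescence; bidirectional fits relative to DMSO baseline.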

Test [9] in a line: ATG_BRE_CIS: Attagene CIS-FACTORIAL HepG2 Assay for human Bone Morphogenetic Protein (BMP) Response Element (BRE) (AID 2282933). The following applies: HepG2 BMP response element reporter, Attagene transcription factor profiling; actives raise or lower the signal. Summed up: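 After a 24 h chemical treatment, transiently transfected HepG2 cells were lysed for RNA; reporter transcripts were quantified by fluorescent RT-PCR and capillary electrophoresis, normalised to DMSO.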

Test [10] deals with Retinoic acid receptor alpha (Homo sapiens) (UniProt P10276). As to the kind of experiment: ATG_DR5_RAR_CIS: Attagene CIS-FACTORIAL HepG2 Assay for human Retinoic Acid Receptor Alpha (RARE), DR5 submotif (AID 2282934).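 For AC50: reporter responds to endogenous RAR alpha beta and gamma in HepG2 not RARA alone.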 The following applies: HepG2 Attagene cis-factorial RARE DR5 reporter, mRNA; actives raise or lower the signal. Summed up: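 Endpoint fitted in both directions relative to DMSO as negative control. It reflects DR5 cis-element reporter mRNA induction in transiently transfected HepG2 cells, measured 24 h after dosing through RT-PCR and fluorescent capillary electrophoresis.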
Chain of Retinoic acid receptor alpha (Homo sapiens) (P10276 whole entry, looked up): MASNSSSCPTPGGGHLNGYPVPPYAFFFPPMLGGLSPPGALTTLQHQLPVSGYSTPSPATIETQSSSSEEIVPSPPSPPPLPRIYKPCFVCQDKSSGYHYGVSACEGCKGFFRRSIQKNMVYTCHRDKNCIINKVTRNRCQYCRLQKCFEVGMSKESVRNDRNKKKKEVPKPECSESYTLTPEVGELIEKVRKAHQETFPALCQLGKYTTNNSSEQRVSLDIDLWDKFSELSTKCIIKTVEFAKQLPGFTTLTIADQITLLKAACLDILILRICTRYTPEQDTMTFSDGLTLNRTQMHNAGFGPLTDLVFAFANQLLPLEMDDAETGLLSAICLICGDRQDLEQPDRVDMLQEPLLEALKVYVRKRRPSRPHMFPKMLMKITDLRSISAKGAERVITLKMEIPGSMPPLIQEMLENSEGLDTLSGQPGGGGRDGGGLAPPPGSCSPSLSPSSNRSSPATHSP

Test [11] addresses Transcription factor E2F1 (Homo sapiens) (UniProt Q01094). In words: ATG_E2F_CIS: Attagene CIS-FACTORIAL HepG2 Assay for human E2F Transcription Factor 1 (AID 2282935). The following applies: HepG2 Attagene cis-reporter, E2F reporter RNA transcripts; actives raise or lower the signal. The method, boiled down:
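HepG2 cells transiently transfected with multiplexed cis-element reporter units, dosed for 24 h. Reporter mRNA measured by RT-PCR, 6-FAM primer-extension labeling, HpaI digestion and capillary electrophoresis; bidirectional fit versus DMSO baseline.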

Test [12] in a line: ATG_E_Box_CIS: Attagene CIS-FACTORIAL HepG2 Assay for human Enhancer Box (E-box) (AID 2282936). The settings on record: HepG2 E-box cis-reporter transcription, actives raise or lower the signal. The method, boiled down: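 HepG2 cells transiently transfected with multiplexed cis-element reporter units sensing endogenous transcription factor activity; 24 h compound exposure. Reporter mRNA measured by RT-PCR, 6-FAM primer extension, HpaI digestion and capillary electrophoresis; bidirectional fit versus DMSO.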

Test [13] can be described thus: ATG_M_61_CIS: Attagene CIS-FACTORIAL HepG2 Assay for M61 Transcription Factor (Internal Marker) (AID 2282937). The settings on record: HepG2 Attagene CIS-FACTORIAL M61 internal marker reporter; actives raise or lower the signal. The method, boiled down: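 Human liver HepG2, transient MRTU transfection (cis promoter elements), 24 h compound. Total RNA → oligo(dT) RT → PCR → FAM label → HpaI → CE. Internal background marker; bidirectional fitting, DMSO = baseline.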

The nature of test [14]: ATG_EGR_CIS: Attagene CIS-FACTORIAL HepG2 Assay for human Early Growth Response 1 (EGR1) (AID 2282938). The following applies: HepG2 Attagene CIS-FACTORIAL EGR reporter mRNA; actives raise or lower the signal. Summed up:
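Transient transfection of human HepG2 with multiple cis-regulated reporter units, chemical exposure 24 h, total RNA isolated. Reverse transcription, PCR, fluorescent labelling and capillary electrophoresis quantify reporter transcripts; activity fitted bidirectionally against DMSO.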

A short description of test [15]: ATG_M_19_CIS: Attagene CIS-FACTORIAL HepG2 Assay for M19 Transcription Factor (Internal Marker) (AID 2282939). The settings on record: HepG2 Attagene CIS-FACTORIAL M19 internal marker reporter; actives raise or lower the signal. The method, boiled down: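 In this multiplexed cell assay, transiently transfected HepG2 reporter units report endogenous transcription-factor activity; after 24 hours of treatment, labelled reporter cDNA fragments are quantified by capillary electrophoresis and fitted bidirectionally against DMSO.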

Test [16] can be described thus: ATG_ERE_CIS: Attagene CIS-FACTORIAL HepG2 Assay for Estrogen Response Element (ERE) (AID 2282940). The settings on record: HepG2 ERE cis-reporter, Attagene RNA transcript; actives raise or lower the signal. The method, boiled down:
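Measuring endogenous transcription factor output, the assay doses transfected HepG2 cells for 24 hours and quantifies reporter transcripts by fluorescent RT-PCR and capillary electrophoresis, with DMSO as baseline.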

Test [17] is described as follows: ATG_Ets_CIS: Attagene CIS-FACTORIAL HepG2 Assay for human Erythroblast Transformation Specific (ETS) (AID 2282941). The following applies: HepG2 ETS cis-reporter transcription, actives raise or lower the signal. The method, boiled down:
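After transient cis-reporter transfection, HepG2 cells receive test chemical for 24 h. Reporter mRNA levels, measured by RT-PCR and capillary electrophoresis fluorescence, are analysed bidirectionally relative to the DMSO baseline.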

Test [18] concerns the target Hepatocyte nuclear factor 3-beta (Homo sapiens) (UniProt Q9Y261). As to the kind of experiment: ATG_FoxA2_CIS: Attagene CIS-FACTORIAL HepG2 Assay for human Forkhead box A2 (FOXA2) (AID 2282942). The following applies: HepG2 cis-reporter transcription factor activity, 24 h; actives raise or lower the signal. The method, boiled down: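 Transient MRTU transfection of HepG2 liver cells; 24 h treatment; total RNA → oligo(dT) RT → PCR → FAM primer extension → HpaI cut → CE. Bidirectional fit vs DMSO.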

The nature of test [19]: ATG_FoxO_CIS: Attagene CIS-FACTORIAL HepG2 Assay for human Forkhead box O (FoxO) (AID 2282943). The following applies: HepG2 Attagene cis-reporter, FoxO element, mRNA; actives raise or lower the signal. Summed up: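 Values reflect reporter mRNA induction or loss in HepG2 cells 24 h post-dosing, fitted bidirectionally with DMSO as negative control and baseline. Detection used RT-PCR and fluorescence capillary electrophoresis.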

Test [20] is described as follows: ATG_GATA_CIS: Attagene CIS-FACTORIAL HepG2 Assay for human GATA Binding Protein (AID 2282944). The following applies: HepG2 GATA cis-element reporter, Attagene multiplex mRNA; actives raise or lower the signal. The method, boiled down:
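Measures endogenous transcription factor-driven reporter mRNA in HepG2 cells transiently carrying cis-regulated constructs. 24 h dosing; RNA via oligo(dT) reverse transcription, PCR, HpaI digestion, capillary electrophoresis; fitted relative to DMSO.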

As a reminder, the AC50 is the midpoint of the concentration-response curve, whichever way the signal moves.

Calls of active or inactive are those of the source. Rule for the calls: active = hit-call score of the fitted dose curve at least 0.9, where 1 is the maximum; inactive = score below 0.9.

Chain of Transcription factor E2F1 (Homo sapiens) (Q01094 whole entry, looked up): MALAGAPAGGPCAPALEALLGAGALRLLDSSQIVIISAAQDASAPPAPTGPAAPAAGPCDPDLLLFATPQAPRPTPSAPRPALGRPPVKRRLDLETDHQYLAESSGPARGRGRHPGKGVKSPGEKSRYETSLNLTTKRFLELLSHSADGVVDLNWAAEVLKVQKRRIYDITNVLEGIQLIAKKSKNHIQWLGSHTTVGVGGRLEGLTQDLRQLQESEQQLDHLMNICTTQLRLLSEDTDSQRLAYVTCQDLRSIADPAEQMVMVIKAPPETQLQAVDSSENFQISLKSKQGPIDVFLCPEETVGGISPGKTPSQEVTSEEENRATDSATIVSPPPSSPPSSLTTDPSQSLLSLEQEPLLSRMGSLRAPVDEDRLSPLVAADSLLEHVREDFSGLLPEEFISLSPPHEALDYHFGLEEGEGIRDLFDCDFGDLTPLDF
Chain of CCAAT/enhancer-binding protein beta (Homo sapiens) (P17676 whole entry, looked up): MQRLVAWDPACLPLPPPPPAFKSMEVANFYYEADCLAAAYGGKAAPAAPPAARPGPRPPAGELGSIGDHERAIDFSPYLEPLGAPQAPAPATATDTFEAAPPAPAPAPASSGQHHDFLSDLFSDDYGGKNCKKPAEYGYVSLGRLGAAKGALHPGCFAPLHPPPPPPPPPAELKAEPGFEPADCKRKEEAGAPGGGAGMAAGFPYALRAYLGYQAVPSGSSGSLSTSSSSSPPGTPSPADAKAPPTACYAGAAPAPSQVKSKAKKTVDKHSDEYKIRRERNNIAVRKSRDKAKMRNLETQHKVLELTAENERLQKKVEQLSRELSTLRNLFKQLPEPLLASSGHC
Chain of Hepatocyte nuclear factor 3-beta (Homo sapiens) (Q9Y261 whole entry, looked up): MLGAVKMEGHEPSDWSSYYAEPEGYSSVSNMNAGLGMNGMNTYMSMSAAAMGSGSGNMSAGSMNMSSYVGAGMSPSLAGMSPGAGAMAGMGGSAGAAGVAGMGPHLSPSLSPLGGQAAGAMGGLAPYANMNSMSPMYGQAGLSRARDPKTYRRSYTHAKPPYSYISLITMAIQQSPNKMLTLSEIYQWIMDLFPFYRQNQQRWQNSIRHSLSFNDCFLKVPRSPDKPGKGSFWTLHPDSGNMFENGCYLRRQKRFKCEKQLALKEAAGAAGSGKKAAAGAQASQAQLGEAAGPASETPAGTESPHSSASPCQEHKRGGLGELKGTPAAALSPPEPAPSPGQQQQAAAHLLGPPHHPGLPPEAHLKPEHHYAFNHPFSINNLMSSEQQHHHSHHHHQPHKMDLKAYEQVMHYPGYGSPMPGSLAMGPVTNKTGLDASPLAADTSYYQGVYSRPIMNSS
Chain of Aryl hydrocarbon receptor (Homo sapiens) (P35869 whole entry, looked up): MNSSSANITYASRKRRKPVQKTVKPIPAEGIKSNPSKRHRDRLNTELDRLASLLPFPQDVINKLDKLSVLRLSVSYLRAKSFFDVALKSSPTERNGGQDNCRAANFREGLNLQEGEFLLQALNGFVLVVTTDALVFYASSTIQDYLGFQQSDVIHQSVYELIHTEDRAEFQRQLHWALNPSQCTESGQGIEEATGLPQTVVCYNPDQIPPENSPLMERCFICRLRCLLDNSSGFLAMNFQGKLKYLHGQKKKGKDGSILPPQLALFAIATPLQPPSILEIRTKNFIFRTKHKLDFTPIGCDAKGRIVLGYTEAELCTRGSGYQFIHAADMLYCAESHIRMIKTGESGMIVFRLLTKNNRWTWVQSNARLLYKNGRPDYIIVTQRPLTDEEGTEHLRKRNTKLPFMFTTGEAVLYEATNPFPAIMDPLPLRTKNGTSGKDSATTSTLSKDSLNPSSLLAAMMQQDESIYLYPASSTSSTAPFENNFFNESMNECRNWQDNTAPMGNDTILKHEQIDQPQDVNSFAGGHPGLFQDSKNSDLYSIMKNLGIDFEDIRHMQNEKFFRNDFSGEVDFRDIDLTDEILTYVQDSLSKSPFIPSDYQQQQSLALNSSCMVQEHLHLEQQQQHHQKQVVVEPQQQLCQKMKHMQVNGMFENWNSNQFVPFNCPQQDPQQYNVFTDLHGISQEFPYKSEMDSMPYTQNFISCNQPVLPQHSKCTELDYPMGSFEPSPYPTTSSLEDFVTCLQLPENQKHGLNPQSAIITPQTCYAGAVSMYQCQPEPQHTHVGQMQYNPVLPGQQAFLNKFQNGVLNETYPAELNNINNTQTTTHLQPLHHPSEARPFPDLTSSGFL

Take `COC(=O)CCCCC(=O)OC`: the call in [1], in [2], in test [3], in test [4], in [5] and in test [6] was inactive. Moreover, the compound was called inactive in test [7], in test [8], in [9], in [10], in test [11] and in test [12]. Besides, the call in test [13], in [14], in test [15], in [16], in test [17] and in [18] was inactive. For the same compound, the compound was called inactive in test [19] and in [20].

Take `CC(=O)NC1(c2cccc(F)c2)CCN(CC[C@@]2(c3ccc(Cl)c(Cl)c3)CN(c3ccccc3)C(=O)CO2)CC1`: the outcome in test [1], in test [6], in test [8], in [11], in test [12] and in [13] was inactive. The result in [18], in test [19] and in [20] was inactive. Besides, the concentration at half-maximal activity (AC50) is 46.6 µM (active) in test [2]; 54.7 µM (active) in [3]; 45.2 µM (active) in [4]; 37.2 µM (active) in test [5]; 14.5 µM (active) in [7]; 61.8 µM (active) in [9]. For the same compound, the AC50 in [10] is 62 µM (active); in [14] it was 28.5 µM (active); in test [16], 33 µM (active); in test [17] it was 51.9 µM (active).

On to `CCCCCCCCC(=O)O`, for which the compound was called inactive in test [1], in test [2], in [3], in [4], in test [5] and in test [6]. The outcome in [7], in [8], in test [9], in test [10], in [11] and in [12] was inactive. For the same compound, the call in test [13], in test [14], in [15], in [16], in [17] and in [18] was inactive. In addition, the result in [19] and in [20] was inactive.

On to `CCc1nn(C2CCCCC2)c2cc(C3(C#N)CCC(C(=O)O)CC3)ccc12` (stereo unspecified), for which the compound was classed as inactive in test [1], in test [2], in [3], in test [4], in test [6] and in test [7]. Besides, the result in [8], in [9], in [11], in test [12], in test [13] and in [14] was inactive. Moreover, the result in test [17], in test [18], in [19] and in test [20] was inactive. For the same compound, the half-maximal activity concentration (AC50) was 129 µM (active) in test [5], 0.941 µM (active) in test [10] and 2.31 µM (active) in test [16].

Consider `CCCCCCCCCCCCN1CCCC1=O`, for which the call in [1], in test [2], in test [3], in test [4], in [5] and in test [6] was inactive. Further, the call in test [7], in [8], in test [9], in test [10], in test [11] and in test [12] was inactive. Besides, the outcome in [13], in test [14], in test [16], in test [17], in test [18] and in [19] was inactive. In addition, in test [20], the outcome was inactive.

For `CC(O)CO` (stereo unspecified), the compound was classed as inactive in [1], in [2], in test [3], in test [4], in test [5] and in test [6]. The result in [7], in test [8], in test [9], in test [10], in test [11] and in test [12] was inactive. The result in test [13], in [14], in test [16], in [17], in test [18] and in test [19] was inactive. The compound was called inactive in [20].
